Assay results published in PubChem BioAssay (Tox21).
Results filed as inconclusive are left out. Activity calls are given as the source filed them. Calls follow the shape of the dose curve; as a rule, active = well fitted curve in the direction sought with a large enough effect in the repeat runs; inconclusive = weak or mixed curves; inactive = no such curve, though single readings can be large; an effect the other way counts as inactive or inconclusive.

Columns and labels:
[1] = qHTS RealTime-Glo MT Cell Viability Assay in HepG2 cells - 40 hour (AID 1224870); also: nearly all actives have a fitted effect of over 50% in size
Procedure, shortened: (§1)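 HepG2 cells (600/well) mixed with RealTime-Glo MT reagent, settled 5 h at 37 C/5% CO2 before compound addition. Nonlytic NanoLuc luminescence from viable-cell prosubstrate reduction read repeatedly during 40 h treatment at 37 C.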

[2] = A CellTox Green Cytotoxicity Assay to monitor cytotoxicity in HEK293 cells - 40 hour (AID 1224871); also: nearly all actives have a fitted effect of over 45% in size
Procedure, shortened: (§2)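 Homogeneous no-lysis format: HEK293 cell suspension mixed with CellTox Green reagent, seeded, incubated 5 h at 37 C/5% CO2, then dosed by pintool with compound in DMSO.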

[3] = qHTS RealTime-Glo MT Cell Viability Assay in HEK293 cells - 16 hour (AID 1224872); also: top concentration of the series differs between compounds; nearly all actives have a fitted effect of over 50% in size
Procedure, shortened: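 Nonlytic real-time viability readout: viable cells convert prosubstrate to NanoLuc substrate, giving luminescence proportional to live cell number. HEK293, 600 cells/well, compound added after 5 h, continuous culture at 37 C.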

[4] = qHTS RealTime-Glo MT Cell Viability Assay in HepG2 cells - 8 hour (AID 1224873); also: nearly all actives have a fitted effect of over 55% in size
Procedure, shortened: as §1

[5] = A CellTox Green Cytotoxicity Assay to monitor cytotoxicity in HEK293 cells - 24 hour (AID 1224875); also: nearly all actives have a fitted effect of over 45% in size; also: potency is read from the fitted curve at half-maximal effect
Procedure, shortened: as §2

[6] = A CellTox Green Cytotoxicity Assay to monitor cytotoxicity in HepG2 cells - 16 hour (AID 1224876); also: nearly all actives have a fitted effect of over 45% in size
Procedure, shortened: (§3)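 Fluorescent DNA-binding dye, 600 HepG2 cells/well, 5 h preincubation then compound in DMSO; same plates read at 0–40 h, 37 C.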

[7] = qHTS RealTime-Glo MT Cell Viability Assay in HepG2 cells - 32 hour (AID 1224877); also: nearly all actives have a fitted effect of over 55% in size
Procedure, shortened: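 Luminescence read-out: viable HepG2 cells reduce a prosubstrate to a NanoLuc substrate, giving a signal proportional to live cell number. Reads taken at 0, 8, 16, 24, 32 and 40 h of compound exposure at 37 C.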

[8] = A CellTox Green Cytotoxicity Assay to monitor cytotoxicity in HepG2 cells - 24 hour (AID 1224878); also: nearly all actives have a fitted effect of over 45% in size; also: potency is read from the fitted curve at half-maximal effect
Procedure, shortened: as §3

[9] = A CellTox Green Cytotoxicity Assay to monitor cytotoxicity in HepG2 cells - 40 hour (AID 1224879); also: nearly all actives have a fitted effect of over 40% in size
Procedure, shortened: as §3

[10] = qHTS RealTime-Glo MT Cell Viability Assay in HEK293 cells - 40 hour (AID 1224874); conditions: RealTime-Glo luminescence; max response: hits give low values; also: nearly all actives have a fitted effect of over 50% in size; also: potency is read from the fitted curve at half-maximal effect
Procedure, shortened: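 Measured as luminescence from the same continuously cultured HEK293 wells at successive time points (0, 8, 16, 24, 32, 40 h) after compound addition. Reagent present from seeding; dosing at 5 h; incubation 37 C.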
% is scaled to controls: 0 for no effect and ±100 for the full control effect.

CC(C)(O)Cc1ccccc1
inactive: Potency [1] | Potency [2] | Potency [3] | outcome [4] | Potency [5] | Potency [6] | Potency [7] | Potency [8] | Potency [9]

CC1=CC(C)C(C=O)C(C)C1 (stereo not given)
inactive: Potency [1] | Potency [3] | outcome [4] | max response [10] 4.71% | Potency [5] | Potency [6] | Potency [7] | Potency [8]

C=CC(=O)OCCCCCC
inactive: Potency [1] | Potency [2] | Potency [3] | outcome [4] | Potency [5] | Potency [7] | Potency [8] | Potency [9]

CCc1cc(S(=O)(=O)O)c2cc(C(C)C)cccc1-2
inactive: Potency [1] | Potency [2] | Potency [3] | outcome [4] | Potency [5] | Potency [6] | Potency [8] | Potency [9]

Cc1ccc(N)cc1[N+](=O)[O-]
inactive: Potency [1] | Potency [2] | Potency [3] | outcome [4] | Potency [5] | Potency [6] | Potency [9]

Cc1cc(C)c(NC(=O)CN(CC(=O)O)CC(=O)O)c(C)c1Br
inactive: Potency [1] | Potency [3] | outcome [4] | max response [10] -1.32% | Potency [5] | Potency [6] | Potency [7] | Potency [8] | Potency [9]

CCCCOCC(C)OCC(C)O (stereo not given)
inactive: Potency [2] | Potency [3] | outcome [4] | max response [10] 2.63% | Potency [5] | Potency [6] | Potency [7]

CCCCCC[C@@H](CCC)C(=O)O
inactive: Potency [1] | Potency [3] | outcome [4] | max response [10] 13.8% | Potency [5] | Potency [6] | Potency [7] | Potency [8] | Potency [9]

NC(=O)c1ncn([C@@H]2O[C@H](CO)[C@@H](O)[C@H]2O)c1O
active: Potency [5] 19 µM
inactive: Potency [1] | Potency [3] | outcome [4] | Potency [7]

CCCCCCC(=O)OCC
inactive: Potency [1] | Potency [3] | outcome [4] | max response [10] 14.5% | Potency [5] | Potency [6] | Potency [7] | Potency [8] | Potency [9]

O=C(O)C1CCC1
inactive: Potency [1] | Potency [3] | outcome [4] | Potency [5] | Potency [7] | Potency [8] | Potency [9]

Oc1ccc2c(c1)OC[C@@H](N1CCC(O)(c3ccc(F)cc3)CC1)[C@H]2O
inactive: Potency [1] | Potency [3] | outcome [4] | Potency [5] | Potency [6] | Potency [7] | Potency [8] | Potency [9]

C1=C\CC/C=C\CC/C=C\CC/1
inactive: Potency [1] | Potency [3] | outcome [4] | max response [10] 24.2% | Potency [5] | Potency [6] | Potency [7] | Potency [8] | Potency [9]

OCCN1C[C@H](O)[C@@H](O)[C@H](O)[C@H]1CO
inactive: Potency [1] | Potency [3] | outcome [4] | max response [10] 3.53% | Potency [5] | Potency [6] | Potency [7] | Potency [8] | Potency [9]

CCCCCCOC(=O)c1ccccc1O
inactive: Potency [2] | Potency [3] | outcome [4] | max response [10] -8.04% | Potency [5] | Potency [6] | Potency [7] | Potency [8] | Potency [9]

NC(=O)Nc1nc2ccccc2[nH]1
inactive: Potency [1] | Potency [3] | outcome [4] | max response [10] -25.5% | Potency [6] | Potency [7] | Potency [8] | Potency [9]

C/C=C1\C(=O)C[C@H]2[C@@H]3CCC4=CC(=O)CC[C@]4(C)[C@H]3CC[C@]12C
active: Potency [10] 21.4 µM
inactive: Potency [1] | outcome [4] | Potency [5] | Potency [6] | Potency [7] | Potency [9]

Nc1ccn(C2CO[C@H](CO)O2)c(=O)n1 (stereo not given in full)
active: Potency [5] 19 µM | Potency [8] 6.74 µM
inactive: Potency [1] | Potency [3] | outcome [4] | max response [10] -2.21% | Potency [7]

Nc1nc2c(ncn2CCC(CO)CO)c(=O)[nH]1
inactive: Potency [2] | Potency [3] | outcome [4] | max response [10] 0.17% | Potency [5] | Potency [6] | Potency [7] | Potency [8]

CC1(C)OC(=O)Nc2ccc(Br)cc21
inactive: Potency [1] | Potency [3] | outcome [4] | Potency [5] | Potency [6] | Potency [7] | Potency [8]

CC(C)CCOC(=O)CC(C)C
inactive: Potency [1] | Potency [3] | outcome [4] | max response [10] 14.4% | Potency [6] | Potency [7] | Potency [8] | Potency [9]

COC[C@H](c1ccc(C(F)(F)F)cc1)N1CCN(C2(C)CCN(C(=O)c3c(C)ncnc3C)CC2)C[C@H]1C
inactive: Potency [1] | Potency [3] | outcome [4] | max response [10] -19.9% | Potency [5] | Potency [6] | Potency [9]

Cn1cnc2c(=O)[nH]c(N)nc21
inactive: Potency [1] | Potency [3] | outcome [4] | max response [10] 15.1% | Potency [5] | Potency [6] | Potency [8]

O=C(O)CCNC(=O)c1ccc(N=Nc2ccc(O)c(C(=O)O)c2)cc1
inactive: Potency [1] | Potency [3] | outcome [4] | max response [10] -0.519% | Potency [5] | Potency [6] | Potency [7] | Potency [8] | Potency [9]

c1ccc(CCCc2ccccn2)cc1
inactive: Potency [1] | Potency [3] | outcome [4] | max response [10] -0.97% | Potency [6] | Potency [7] | Potency [8] | Potency [9]

CCCCC=O
inactive: Potency [1] | Potency [3] | outcome [4] | max response [10] 2.57% | Potency [5] | Potency [6] | Potency [8] | Potency [9]
